Assay results: PubChem BioAssay (Tox21)
Values without a mark were called inactive. The source made the active and inactive calls. Calls come from the whole dose curve; as a rule, active = well fitted curve in the direction sought with a large enough effect in the repeat runs; inconclusive = weak or mixed curves; inactive = flat fitted curve, though single readings scatter.

Assay: qHTS assay to test for compound auto fluorescence at 535 nm (green) in HEK293 cell free culture (AID 720682)
Conditions: cell-free medium, green autofluorescence 485/535 nm, stronger effect = higher value; series mostly up to 46 µM
From the text: U.S. Tox21 Program National Center for Advancing Translational Sciences [NCATS] NIH Chemical Genomics Center [NCGC] U.S. Environmental Protection Agency [EPA] National Institutes of Environmental Health Sciences [NIEHS] National Toxicology Program [NTP] U.S. Food and Drug Administration [FDA] Tox21 Assay Overview: Compound auto fluorescence often interferes with screening of the compound library against various biological targets and signaling pathways. Some of these compounds may have fluorophoric properties. Such properties may interfere with the assay outputs resulting in false positives and/or negatives. To decrease such complications and ensure the compound activities are relevant in terms of biological response, the Tox21 10K compound library was screened for auto fluorescence. From the fluorophores used as reporter signals in our screening assays, the auto fluorescence equivalencies of compounds against three fluorophores have been evaluated: Triamterene, Fluorescein and Rose Bengal sodium for blue, green and red fluorescence, respectively. The fluorescence intensities were measured using Excitation/Emission wavelengths at 405/460nm, 485/535nm and 540/590nm for blue, green and red labels, respectively. This assay includes the green fluorescence data.
Tox21 Assay Protocol Summary: 5 uL of culture medium (DMEM containing 10% FBS) per well was dispensed into black wall/clear bottom 1536-well plates using a Multidrop Combi Dispenser (ThermoFisher Scientific, Waltham, MA). After 23 nL compound or DMSO vehicle was transferred into assay plate by a pintool work station (Kalypsys, San Diego, CA), fluorescence intensities in the assay plates were measured by an Envision (PerkinElmer, Shelton, CT) plate reader using three labels for measuring blue, green and red fluorescence at […] 460, 535 and 590nm respectively.
% is set by controls: 0 for no effect and ±100 for the full control effect.

Structure (SMILES) | outcome | activity change
C=C1CC[C@H]2C[C@@H]1C2(C)C | inactive | –
CCN1CCC[C@H]1CNC(=O)c1cc(S(N)(=O)=O)ccc1OC | inactive | –
CC(C(=O)O)c1ccc(CC2CCCC2=O)cc1 (stereo not given) | inactive | –
NS(=O)(=O)c1ccc(C(=O)O)cc1 | inactive | –
COC(=O)c1ccc(C)cc1C1=NC(C)(C(C)C)C(=O)N1 (stereo not given) | inactive | –
CN(C)CCCNCCCN(C)C | inactive | –
C[N+](C)(C)CCCCCC[N+](C)(C)C | inactive | –
O=C(O)CNC(=O)c1ccc([N+](=O)[O-])cc1 | inactive | –
CC(C)c1cc2c(cc1S(=O)(=O)O)[C@@]1(C)CCC[C@@](C)(C(=O)O)[C@@H]1CC2 | inactive | –
Cc1[nH]c(=O)c(C#N)cc1-c1ccc2nccn2c1 | inactive | –
CC(=O)OCC(=O)[C@@]1(O)CCC2C3CCC4=CC(=O)CC[C@]4(C)C3[C@@H](O)C[C@@]21C (stereo not given in full) | inactive | –
CCCC(=O)O[C@]1(C(=O)CO)CC[C@H]2[C@@H]3CCC4=CC(=O)CC[C@]4(C)[C@H]3[C@@H](O)C[C@@]21C | inactive | –
CCCCCCCCCCCCCC=O | – | -0.0074% [at 3.72 µM]
O=[N+]([O-])c1ccc(F)cc1F | inactive | –
CCO/C([O-])=N/c1c[n+](N2CCOCC2)no1 | inactive | –
CCCc1cc(C(N)=S)ccn1 | inactive | –
NC(CSCC(=O)O)C(=O)O (stereo not given) | inactive | –
Cc1cccc(C)c1NC(=O)C(C)N (stereo not given) | inactive | –
O=c1cc(CO)occ1O | inactive | –
CC(C)=CCCC(C)CC(=O)O (stereo not given) | inactive | –

Structure (SMILES) | outcome | activity change
CC[N+](C)(C)c1cccc(O)c1 | inactive | –
CC1=CC(C)C(C=O)CC1 (stereo not given) | inactive | –
FC(F)OC(Cl)C(F)(F)F (stereo not given) | inactive | –
CC(C)NC(=O)NC(C)C | inactive | –
FC1(F)C(F)(F)C(F)(F)C2(F)C(F)(F)C(F)(F)C(F)(F)C(F)(F)C2(F)C1(F)F (stereo not given) | inactive | –
O=C(O)CCCc1ccccc1 | inactive | –
CCC(=O)OC(C)c1ccccc1 (stereo not given) | inactive | –
CC(C)(O)C#CC(C)(C)O | inactive | –
COCCc1ccc(OCC(O)CNC(C)C)cc1 (stereo not given) | inactive | –
C=CCOCC(CC)(CO)COCC=C | inactive | –
C[C@](N)(Cc1ccc(O)cc1)C(=O)O | inactive | –
CCN(CC)CCNC(=O)c1cc(S(C)(=O)=O)ccc1OC | inactive | –
COc1ccc2c(c1)c(CC(=O)OCC(=O)O)c(C)n2C(=O)c1ccc(Cl)cc1 | inactive | –
CCC(C)C1CCCCC1=O (stereo not given) | inactive | –
CN(C)CCCN1c2ccccc2CCc2ccc(Cl)cc21 | inactive | –
CCCCCCCCCCCCN(CCCCCCCCCCCC)CCCCCCCCCCCC | inactive | –
Oc1ccc(C2CNCCc3c2cc(O)c(O)c3Cl)cc1 (stereo not given) | inactive | –
N#Cc1ccc(C2CCCc3cncn32)cc1 (stereo not given) | inactive | –
CC(C)CNCC(C)C | inactive | –
O=C(O)c1ccccc1OP(=O)(O)O | inactive | –
